Measured values: PubChem BioAssay (NCATS)
Results filed as inconclusive are left out. Active and inactive are the calls of the source. Unless noted, the call rests on the fitted dose curve; in most records, active means well fitted curve in the direction sought with a large enough effect; inconclusive means small, poorly fitted or top-dose-only effect, or another doubt; inactive means no such curve, though single readings can be large; an effect the other way counts as inactive or inconclusive.

Assays:
[1] = target: Estrogen receptor (Homo sapiens) (UniProt P03372); experiment: qHTS assay for small molecule antagonists of estrogen receptor alpha signaling (AID 588513; active means well fitted curve in the direction sought with a large enough effect in the signal ratio, with a control signal flat, not every such curve was filed as active; the % refers to the signal ratio; further: on the % scale 0 is the no-effect control and ±100 the full control effect)
Estrogen receptor (Homo sapiens), sequence (P03372 whole entry, looked up): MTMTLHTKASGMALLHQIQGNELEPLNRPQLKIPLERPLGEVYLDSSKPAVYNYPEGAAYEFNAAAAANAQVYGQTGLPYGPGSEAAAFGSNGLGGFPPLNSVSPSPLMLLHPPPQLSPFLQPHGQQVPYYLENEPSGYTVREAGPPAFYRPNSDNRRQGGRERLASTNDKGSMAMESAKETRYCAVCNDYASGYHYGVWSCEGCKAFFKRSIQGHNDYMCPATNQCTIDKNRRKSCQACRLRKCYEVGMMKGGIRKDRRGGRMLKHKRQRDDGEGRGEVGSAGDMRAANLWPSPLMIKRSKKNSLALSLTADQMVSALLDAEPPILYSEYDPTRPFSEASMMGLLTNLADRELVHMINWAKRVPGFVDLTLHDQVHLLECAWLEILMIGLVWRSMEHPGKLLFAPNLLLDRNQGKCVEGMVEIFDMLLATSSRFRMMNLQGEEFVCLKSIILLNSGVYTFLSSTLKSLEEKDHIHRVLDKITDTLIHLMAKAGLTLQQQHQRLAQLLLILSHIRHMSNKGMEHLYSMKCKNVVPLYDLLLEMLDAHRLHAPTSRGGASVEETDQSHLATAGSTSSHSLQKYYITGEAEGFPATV
Procedure, shortened: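 Cells were plated at 5000/well and incubated 4 h at 37 C. Compounds were added as 1:2 dilution series, duplicates. 17-beta-estradiol (0.5nM final) was added for 18 h before CCF4 detection.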

[2] = target: Peroxisome proliferator-activated receptor gamma (Homo sapiens) (UniProt P37231); experiment: qHTS assay for small molecule agonists of peroxisome proliferator-activated receptor gamma signaling (AID 588536; active means well fitted curve in the direction sought with a large enough effect in the signal ratio, with a control signal flat, not every such curve was filed as active; the % refers to the signal ratio;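 further: 0% = DMSO basal wells and 100% = rosiglitazone at 2 µM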)
Peroxisome proliferator-activated receptor gamma (Homo sapiens), sequence (P37231 whole entry, looked up): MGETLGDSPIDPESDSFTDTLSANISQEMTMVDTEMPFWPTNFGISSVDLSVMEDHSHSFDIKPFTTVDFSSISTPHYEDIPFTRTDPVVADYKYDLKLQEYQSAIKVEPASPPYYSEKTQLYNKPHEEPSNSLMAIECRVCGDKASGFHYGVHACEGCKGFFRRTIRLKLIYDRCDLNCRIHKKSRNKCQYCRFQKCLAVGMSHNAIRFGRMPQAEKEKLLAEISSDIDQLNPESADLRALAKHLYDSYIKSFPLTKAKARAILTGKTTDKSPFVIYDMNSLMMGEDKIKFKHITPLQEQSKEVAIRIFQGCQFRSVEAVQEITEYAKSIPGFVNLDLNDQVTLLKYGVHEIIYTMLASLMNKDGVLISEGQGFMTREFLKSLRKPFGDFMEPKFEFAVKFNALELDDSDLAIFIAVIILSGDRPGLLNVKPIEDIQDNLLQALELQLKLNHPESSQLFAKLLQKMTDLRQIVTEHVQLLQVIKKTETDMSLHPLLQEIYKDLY
Procedure, shortened: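 Ratiometric blue/green fluorescence (405 nm excitation; 460 and 530 nm emission) from CCF4-loaded HEK293 reporter cells serves as signal. Exposure to test compounds lasts 16 h at 37 C in medium containing 1% charcoal/dextran-treated serum.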

[3] = target: Peroxisome proliferator-activated receptor gamma (Homo sapiens) (UniProt P37231); experiment: qHTS assay for small molecule antagonists of peroxisome proliferator-activated receptor gamma signaling (AID 588537; active means well fitted inhibition curve with a large enough effect in the signal ratio, with a control signal flat, not every such curve was filed as active; the % refers to the signal ratio;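 further: reporter cells co-stimulated with 50 nM rosiglitazone agonist during compound treatment; % of control where 0% means no effect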)
Procedure, shortened: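 PPARγ-UAS-bla HEK293 cells (3000/well) in 1% charcoal/dextran-stripped FBS are treated with compound, then stimulated with 50 nM rosiglitazone for 16 h at 37 °C. Read-out is CCF4 β-lactamase fluorescence after 2 h at RT. IC50 comes from Hill fits normalised to rosiglitazone and DMSO.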

[4] = qHTS assay for small molecule agonists of retinoid X receptor alpha signaling (AID 588544; calls by dose curve;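 on activation: 0% = DMSO basal wells and 100% = reference agonist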); conditions: HEK293T RXRa-UAS-bla, beta-lactamase reporter, 18 h; 530 nm emission
[5] = target: Retinoic acid receptor RXR-alpha (Homo sapiens) (UniProt P19793); experiment: as above
Retinoic acid receptor RXR-alpha (Homo sapiens), sequence (P19793 whole entry, looked up): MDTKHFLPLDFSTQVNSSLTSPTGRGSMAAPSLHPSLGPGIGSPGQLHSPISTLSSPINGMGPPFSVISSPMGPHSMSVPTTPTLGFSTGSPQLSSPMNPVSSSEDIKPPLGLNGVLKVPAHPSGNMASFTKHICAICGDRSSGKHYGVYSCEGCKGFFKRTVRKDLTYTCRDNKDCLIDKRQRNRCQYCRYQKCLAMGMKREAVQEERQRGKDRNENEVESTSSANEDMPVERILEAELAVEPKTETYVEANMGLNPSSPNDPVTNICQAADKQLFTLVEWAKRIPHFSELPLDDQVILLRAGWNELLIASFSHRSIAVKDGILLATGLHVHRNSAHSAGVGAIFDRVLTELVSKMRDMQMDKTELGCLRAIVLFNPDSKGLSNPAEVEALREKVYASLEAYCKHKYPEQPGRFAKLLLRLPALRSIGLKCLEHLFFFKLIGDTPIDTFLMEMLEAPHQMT

[6] = target: Thyroid hormone receptor beta (Homo sapiens) (UniProt P10828); experiment: qHTS assay for small molecule agonists of thyroid hormone receptor beta signaling (AID 588545; calls by dose curve;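 further: 0% = DMSO only and 100% = 10 nM T3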)
Thyroid hormone receptor beta (Homo sapiens), sequence (P10828 whole entry, looked up): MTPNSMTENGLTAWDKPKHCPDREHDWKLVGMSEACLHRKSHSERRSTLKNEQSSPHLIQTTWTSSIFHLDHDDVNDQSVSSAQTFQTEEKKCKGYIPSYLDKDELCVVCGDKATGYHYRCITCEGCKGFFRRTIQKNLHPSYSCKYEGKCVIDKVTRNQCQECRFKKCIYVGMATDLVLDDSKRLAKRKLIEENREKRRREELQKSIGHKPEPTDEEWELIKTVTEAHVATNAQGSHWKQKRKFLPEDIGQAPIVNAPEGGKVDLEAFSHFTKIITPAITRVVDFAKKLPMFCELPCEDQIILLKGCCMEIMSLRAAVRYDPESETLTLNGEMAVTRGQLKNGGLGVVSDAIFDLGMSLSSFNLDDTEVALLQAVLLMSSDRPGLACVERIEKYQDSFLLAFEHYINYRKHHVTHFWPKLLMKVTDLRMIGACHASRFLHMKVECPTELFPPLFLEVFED
Procedure, shortened: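 Beta-lactamase reporter activity under TR response element control is measured in HEK 293 cells after 18 hrs compound exposure. Signal is ratiometric CCF4 fluorescence, 460/530 nm.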

[7] = qHTS assay for small molecule antagonists of retinoid X receptor alpha signaling (AID 588546; active means well fitted inhibition curve with a large enough effect in the signal ratio, with a control signal flat, not every such curve was filed as active; the % refers to the signal ratio;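 further: cells stimulated with 9-cis-retinoic acid as agonist; on the % scale 0 is the no-effect control and ±100 the full control effect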); conditions: HEK293T RXRa-UAS-bla, beta-lactamase ratio, antagonist mode; measured here: W530 green channel, cytotoxicity proxy
Procedure, shortened: (§1)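 Beta-lactamase reporter inhibition, read as CCF4 fluorescence ratio (ex 405, em 460/530 nm) after 2 h at RT. HEK293T UAS-bla cells, 2500/well, were stimulated with 9-cis-RA at 500 or 100 nM final alongside test compound for 18 h at 37 C.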

[8] = target: Retinoic acid receptor RXR-alpha (Homo sapiens) (UniProt P19793); experiment: as above; conditions: HEK293T RXRa-UAS-bla, beta-lactamase ratio, antagonist mode
Procedure, shortened: as §1

[9] = target: Thyroid hormone receptor beta (Homo sapiens) (UniProt P10828); experiment: qHTS assay for small molecule antagonists of thyroid hormone receptor beta signaling (AID 588547; active means well fitted inhibition curve with a large enough effect in the signal ratio, with a control signal flat, not every such curve was filed as active; the % refers to the signal ratio;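 further: cells stimulated with 0.4 nM T3 agonist during compound exposure; series mostly up to about 77 µM; on the % scale 0 is the no-effect control and ±100 the full control effect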); conditions: TR-UAS-bla HEK293, beta-lactamase ratio, antagonist mode, 18 h
Procedure, shortened: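 TR-UAS-bla GripTite HEK293 cells in 2% charcoal/dextran FBS medium; compounds 0.59 nM to 92 uM with T3 at 0.4nM final, 18 h at 37 C. Beta-lactamase read by CCF4 fluorescence (460/530 nm); Hill fits gave IC50 and efficacy.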

[10] = qHTS assay for small molecule activators of the p53 signaling pathway (AID 651743; active means well fitted activation curve with a large enough effect in the signal ratio, not every such curve was filed as active; the % refers to the signal ratio; further: series mostly up to about 92 µM; % of control where 0% means no effect); conditions: HCT-116 p53RE-bla, beta-lactamase FRET ratio, 16 h; activation: stronger effect = higher value
Procedure, shortened: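 p53RE-bla HCT-116 cells carrying a beta-lactamase reporter under p53 response elements were exposed to compounds for 16 hours at 37 C. Reporter activity read as fluorescence after 2 hours at room temperature with LiveBLAzer B/G FRET substrate.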

[11] = qHTS assay for small molecule activators of the nuclear factor-kappa B (NF-kB) signaling pathway (AID 651749; active means well fitted activation curve with a large enough effect in the signal ratio; the % refers to the signal ratio; further: series mostly up to about 77 µM; % of control where 0% means no effect); conditions: NF-kB-bla ME-180 cells, beta-lactamase FRET ratio, 16 h; activation: stronger effect = higher value
Procedure, shortened: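 NF-kB-bla ME-180 cells carrying a beta-lactamase reporter under an NF-kB response element, 2,000 cells/well, exposed to compound for 16 hr at 37C; FRET-based beta-lactamase fluorescence read-out of pathway activation.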

[12] = qHTS assay for environmental chemicals that activate the Aryl hydrocarbon Receptor (AhR) signaling pathway (AID 651777); conditions: 1A2-DRE human hepatoma cells, luciferase, 24 h; activation: stronger effect = higher value; further: % of control where 0% means no effect; nearly all actives have a fitted effect of over 15% in size
Procedure, shortened: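 Quantitative HTS in stably transfected human liver-derived cells whose luciferase gene sits downstream of the CYP1A2 promoter and dioxin response element. After 24 hr exposure at 37 C, One-Glo luminescence was measured.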

[13] = target: Peroxisome proliferator-activated receptor alpha (Homo sapiens) (UniProt Q07869); experiment: qHTS assay for small molecule agonists of the peroxisome proliferator-activated receptor alpha (PPARalpha) signaling pathway (AID 651778); conditions: PathHunter PPARalpha complementation, chemiluminescence, 6 h; max response: stronger effect = higher value; further: % of control where 0% means no effect
Peroxisome proliferator-activated receptor alpha (Homo sapiens), sequence (Q07869 whole entry, looked up, the tested form may be a part): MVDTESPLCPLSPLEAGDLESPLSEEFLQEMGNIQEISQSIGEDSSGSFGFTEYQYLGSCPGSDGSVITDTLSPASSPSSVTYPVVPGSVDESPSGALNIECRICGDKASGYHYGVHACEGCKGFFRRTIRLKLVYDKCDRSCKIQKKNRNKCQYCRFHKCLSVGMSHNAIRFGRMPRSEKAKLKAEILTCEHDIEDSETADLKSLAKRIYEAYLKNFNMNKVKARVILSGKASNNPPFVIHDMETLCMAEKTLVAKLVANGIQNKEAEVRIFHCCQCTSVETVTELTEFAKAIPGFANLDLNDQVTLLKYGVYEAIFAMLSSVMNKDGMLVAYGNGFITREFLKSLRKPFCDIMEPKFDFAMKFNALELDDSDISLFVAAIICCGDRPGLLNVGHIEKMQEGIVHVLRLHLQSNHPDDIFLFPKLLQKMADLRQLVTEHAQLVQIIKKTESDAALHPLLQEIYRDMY
Procedure, shortened: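 Enzyme-fragment complementation assay in which ligand-bound PPARalpha translocates and forms an active enzyme that generates chemiluminescence. Cells were plated overnight, exposed to compound for 6 hr at 37 C, and then given detection reagent for 60 min at room temperature.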

[14] = qHTS assay for small molecule agonists of the antioxidant response element (ARE) signaling pathway measured by Nrf2-dependant transcriptional activity (AID 720636; active means well fitted curve in the direction sought with a large enough effect in the repeat runs; an effect the other way counts as inactive or inconclusive; further: % of control where 0% means no effect)
Procedure, shortened: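 Quantitative HTS format in HepG2 cells stably expressing an ARE-luciferase reporter; 16 hr compound treatment at 37 C, luciferase signal detected with ONE-Glo.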

[15] = qHTS assay for small molecule agonists of the antioxidant response element (ARE) signaling pathway measured by Nrf2-dependant transcriptional activity - cell viability counter screen (AID 720653; active means well fitted curve in the direction sought with a large enough effect in the repeat runs; an effect the other way counts as inactive or inconclusive; further: on the % scale 0 is the no-effect control and ±100 the full control effect); conditions: ARE-bla HepG2 viability, CellTiter-Glo ATP luminescence, 16 h; max response: stronger effect = lower value
Procedure, shortened: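 ARE-bla HepG2 cells treated with compounds for 16 h at 37C; this counter screen measures viability as intracellular ATP by CellTiter-Glo luminescence after 30 min at room temperature.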

[16] = qHTS assay for cell viability of HEK293 cells (AID 743288); conditions: ATP luminescence (CellTiter-Glo), 18 h; max response: stronger effect = lower value; further: on the % scale 0 is the no-effect control and ±100 the full control effect; nearly all actives have a fitted effect of over 50% in size
Procedure, shortened: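 The Tox21 protocol used parental HEK293 cells treated for 18 h at 37 C with compounds delivered by pintool; ATP-coupled luminescence after 30 min at room temperature gave viability.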

[17] = qHTS assay for cell viability of the p53RE-bla HCT-116 cell line (AID 743292); further: on the % scale 0 is the no-effect control and ±100 the full control effect; nearly all actives have a fitted effect of over 55% in size
Procedure, shortened: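 Viability of compound-treated p53RE-bla HCT-116 cells is taken from ATP-dependent luciferase luminescence. Treatment lasts 16 h at 37 C after a 5 h settling period; detection follows 30 min at room temperature.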

[18] = target: Nuclear receptor subfamily 1 group I member 2 (Rattus norvegicus) (UniProt Q9R1A7); experiment: qHTS assay for small molecule activators of the rat pregnane X receptor (rPXR) signaling pathway (AID 651751; call rule not given here; further: 0% is about no effect); conditions: rPXR reporter cells, luciferase (One-Glo), 24 h
Nuclear receptor subfamily 1 group I member 2 (Rattus norvegicus), sequence (Q9R1A7 whole entry, looked up): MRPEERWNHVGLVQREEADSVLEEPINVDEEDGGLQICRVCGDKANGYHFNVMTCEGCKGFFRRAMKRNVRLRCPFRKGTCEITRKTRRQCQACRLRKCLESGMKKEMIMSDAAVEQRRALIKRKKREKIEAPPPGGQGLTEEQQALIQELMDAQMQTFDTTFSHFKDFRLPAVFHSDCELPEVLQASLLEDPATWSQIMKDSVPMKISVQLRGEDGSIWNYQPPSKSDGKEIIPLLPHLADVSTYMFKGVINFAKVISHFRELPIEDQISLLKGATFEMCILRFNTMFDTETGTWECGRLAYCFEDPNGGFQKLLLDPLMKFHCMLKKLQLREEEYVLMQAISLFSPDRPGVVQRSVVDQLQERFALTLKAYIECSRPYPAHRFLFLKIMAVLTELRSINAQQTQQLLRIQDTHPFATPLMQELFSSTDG

[19] = target: Vitamin D3 receptor (Homo sapiens) (UniProt P11473); experiment: qHTS assay for small molecule agonists of vitamin D receptor signaling (AID 588543; calls by dose curve;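 further: 0% = DMSO basal and 100% = reference agonist control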)
Vitamin D3 receptor (Homo sapiens), sequence (P11473 whole entry, looked up): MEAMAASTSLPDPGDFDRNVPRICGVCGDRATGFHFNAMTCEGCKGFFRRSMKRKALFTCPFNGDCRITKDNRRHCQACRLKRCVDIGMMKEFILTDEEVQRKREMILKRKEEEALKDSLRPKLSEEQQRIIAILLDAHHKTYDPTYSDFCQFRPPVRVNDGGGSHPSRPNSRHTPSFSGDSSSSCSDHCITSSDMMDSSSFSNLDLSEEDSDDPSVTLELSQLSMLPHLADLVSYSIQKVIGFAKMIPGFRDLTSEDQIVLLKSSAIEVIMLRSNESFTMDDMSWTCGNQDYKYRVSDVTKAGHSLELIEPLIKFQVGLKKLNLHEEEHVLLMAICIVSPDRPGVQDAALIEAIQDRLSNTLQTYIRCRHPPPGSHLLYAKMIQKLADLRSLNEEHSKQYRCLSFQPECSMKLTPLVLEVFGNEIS
Procedure, shortened: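 qHTS in agonist mode: compound titrations stimulate a VDR-driven β-lactamase reporter in HEK293T cells over 16 h at 37 °C. Response normalized to 50 nM 1α,25-dihydroxyvitamin D3 = 100%, DMSO = 0%; Hill fitting gives EC50 and maximal response.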

[20] = qHTS assay for small molecule activators of the human pregnane X receptor (PXR) signaling pathway (AID 720659; call rule not given here; further: 0% is about no effect)

| SMILES | Potency [1] | outcome [2] | Potency [3] | max response [4] [%] | Potency [5] | Potency [6] | max response [7] [%] | max response [8] | activity change % (negative = inhibition) [9] | activation [10] | activation [11] | activation [12] | max response [13] | Potency [14] | max response [15] | max response [16] | Potency [17] | max response [18] | outcome [19] | outcome [20] |
| --- | --- | --- | --- | --- | --- | --- | --- | --- | --- | --- | --- | --- | --- | --- | --- | --- | --- | --- | --- | --- |
| C=C(C)C(=O)OCCC[Si](OC)(OC)OC | inactive | inactive | inactive | -14.5 | inactive | inactive | -3.97 | -21.4% (inactive) | 2.39% (inactive) | -1.41% (inactive) | -3.72% (inactive) | -2.37% (inactive) | -1.45% (inactive) | inactive | -0.904% (inactive) | -1.87% (inactive) | inactive | -1.68% (inactive) |  |  |
| FC(F)(F)c1ccc(Cl)c(Cl)c1 |  | inactive | inactive | -13.8 | inactive | inactive | 5.97 | -9.01% (inactive) | 7.4% (inactive) | -5.24% (inactive) | -0.0768% (inactive) | 3.72% (inactive) | 0.167% (inactive) | inactive | -4.28% (inactive) | -13.4% (inactive) | inactive | -0.267% (inactive) | inactive | inactive |
| CN(C)Cc1cc(CN(C)C)c(O)c(CN(C)C)c1 |  | inactive |  | -13.7 | inactive |  | -16.5 | -13.1% (inactive) |  | -4% (inactive) | -0.675% (inactive) | -0.0067% (inactive) | -1.39% (inactive) | inactive | -15.7% (inactive) | -7.71% (inactive) | inactive | 1.59% (inactive) |  | inactive |
| CC(C)OB(OC(C)C)OC(C)C | inactive | inactive | inactive | -15.5 | inactive |  | -7.32 | 0.387% (inactive) |  | 0.574% (inactive) | 1.02% (inactive) | 9.09% (inactive) | -0.0686% (inactive) |  | -7.65% (inactive) | -7.12% (inactive) | inactive | 0.348% (inactive) | inactive | inactive |
